Data: the supplement of paper PMC8728848
The entries come from a sample that favours the strongest signals as a whole.

Assays:
Assay in all cases: glycan array binding signal (z-score within array); higher = stronger binding
Details in all cases: glycan notation: IUPAC condensed, linker removed
[1] = molecular target: GalNAc(b1-4)GlcNAc
How it was run: (§1)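 Glycan array data were curated from 3228 arrays in the Consortium for Functional Glycomics database and kept only where the protein sequence was available. Glycan names were converted to IUPAC-condensed notation, and columns mapping to the same glycan were averaged. The binding signal is a within-array Z-score, averaged across arrays of the same protein sequence at different concentrations or buffers and across linkers. Negative Z-scores can be read as non-binding.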

[2] = molecular target: GlcA(b1-3)GlcNAc
How it was run: as §1

[3] = molecular target: GlcNAc(a1-3)Gal(b1-4)GlcNAc
How it was run: as §1

[4] = molecular target: GlcNAc(b1-3)Gal(b1-4)GlcNAc(b1-3)Gal(b1-4)GlcNAc(b1-2)Man(a1-3)[GlcNAc(b1-3)Gal(b1-4)GlcNAc(b1-3)Gal(b1-4)GlcNAc(b1-2)Man(a1-6)]Man(b1-4)GlcNAc(b1-4)GlcNAc
How it was run: as §1

[5] = molecular target: GlcNAc(b1-3)Gal(b1-4)GlcNAc(b1-3)Gal(b1-4)GlcNAc(b1-3)Gal(b1-4)GlcNAc(b1-2)Man(a1-3)[GlcNAc(b1-3)Gal(b1-4)GlcNAc(b1-3)Gal(b1-4)GlcNAc(b1-3)Gal(b1-4)GlcNAc(b1-2)Man(a1-6)]Man(b1-4)GlcNAc(b1-4)GlcNAc
How it was run: as §1

[6] = molecular target: GlcNAc(b1-4)[GlcNAc(b1-6)]GalNAc
How it was run: as §1

[7] = molecular target: GlcNAc(b1-6)GalNAc
How it was run: as §1

[8] = molecular target: Neu5Ac(a2-3)Gal(b1-3)GlcNAc(b1-2)Man(a1-3)[GlcNAc(b1-4)][Neu5Ac(a2-3)Gal(b1-3)GlcNAc(b1-2)Man(a1-6)]Man(b1-4)GlcNAc(b1-4)GlcNAc
How it was run: as §1

[9] = molecular target: Neu5Ac(a2-3)Gal(b1-4)GlcNAc(b1-2)[Neu5Ac(a2-3)Gal(b1-4)GlcNAc(b1-6)]Man(a1-6)[Neu5Ac(a2-3)Gal(b1-4)GlcNAc(b1-2)Man(a1-3)][GlcNAc(b1-4)]Man(b1-4)GlcNAc(b1-4)GlcNAc
How it was run: as §1

[10] = molecular target: Neu5Ac(a2-3)Gal(b1-4)GlcNAc(b1-3)Gal(b1-4)GlcNAc(b1-3)Gal(b1-4)GlcNAc
How it was run: as §1

[11] = molecular target: Neu5Ac(a2-3)Gal(b1-4)GlcNAc(b1-3)Gal(b1-4)[Fuc(a1-3)]GlcNAc
How it was run: as §1

[12] = molecular target: Neu5Ac(a2-3)Gal(b1-4)[Fuc(a1-3)]GlcNAc(b1-6)[Neu5Ac(a2-3)Gal(b1-3)]GalNAc
How it was run: as §1

[13] = molecular target: Neu5Ac(a2-3)[GalNAc(b1-4)]Gal(b1-4)GlcNAc
How it was run: as §1

[14] = molecular target: Neu5Ac(a2-6)Gal(b1-4)GlcNAc(b1-2)Man(a1-3)[Neu5Ac(a2-6)Gal(b1-4)GlcNAc(b1-2)Man(a1-6)]Man(b1-4)GlcNAc(b1-4)GlcNAc
How it was run: as §1

[15] = molecular target: Neu5Ac(b2-6)Gal(b1-4)GlcNAc
How it was run: as §1

[16] = molecular target: Neu5Ac9Ac(a2-6)Gal(b1-4)GlcNAc
How it was run: as §1

B1: AT3G09350(27) (Arabidopsis thaliana), Q84J81 (protein)
chain: MAKDGPNWDGLLKWSLSHADGTRPTRQLSEEDRKWFMEAMQSQTVDVVKRMKEITLVMQTPEQVLVEHGVTPEDIQDLLDELQEHVESIDMANDLHSIGGLVPLLSFLKNSHANIRAKAADVVSTIVQNNPRSQELVMETNALESLLSNFTSDTDIHARTQALGAISSLIRHNKPGVTAFKLANGYAGLRDALASDSVRFQRKALNLLQYLLQEDDSDRSIATGLGFPRVMMHLASSDDAEIREAALRGLLELSREKNDGSSSIDKSDEKLRQLLEERIKGITLMSQEDLETVKEERQLVDLLWSICYNEPSSLREKGLVVLPGEDALPPDVASKLFEPPLRASAANRNATEKKDEPMKLLGP
**Q.** B1 was tested. Which “glycan array binding signal (z-score)” value [1] did it give?
**A.** 7.59

**Q.** And the “glycan array binding signal (z-score)” value [2]?
**A.** -0.957

**Q.** What about the “glycan array binding signal (z-score)” value [3] of the same binder?
**A.** -0.46

**Q.** And the “glycan array binding signal (z-score)” value [4]?
**A.** 0.28

**Q.** And the “glycan array binding signal (z-score)” value [5]?
**A.** 0.057

**Q.** What about the “glycan array binding signal (z-score)” value [6] of the same binder?
**A.** -0.008

**Q.** And the “glycan array binding signal (z-score)” value [7]?
**A.** 0.847

**Q.** And the “glycan array binding signal (z-score)” value [8]?
**A.** -0.8

**Q.** What about the “glycan array binding signal (z-score)” value [9] of the same binder?
**A.** -0.435

**Q.** What about the “glycan array binding signal (z-score)” value [10] of the same binder?
**A.** 0.446

**Q.** And the “glycan array binding signal (z-score)” value [11]?
**A.** -0.305

**Q.** What about the “glycan array binding signal (z-score)” value [12] of the same binder?
**A.** 0.415

**Q.** What about the “glycan array binding signal (z-score)” value [13] of the same binder?
**A.** -0.121

**Q.** What about the “glycan array binding signal (z-score)” value [14] of the same binder?
**A.** 0.535

**Q.** And the “glycan array binding signal (z-score)” value [15]?
**A.** 0.639

**Q.** What about the “glycan array binding signal (z-score)” value [16] of the same binder?
**A.** -0.732
